According to PubChem BioAssay (NCI):
This is part of a sample that, as a whole, favours compounds with a hit. Of some 83,000 tested, about 20% had one in any assay.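 Note: values are percent growth. 100 is the growth of untreated cells, values between 100 and 0 indicate rising inhibition; between -100 and 0 indicates cell death.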 Values without a mark were called inactive. The source made the active and inactive calls. The calls were made as follows: active = growth percent below 10; inactive = the rest.

Legend:
Assay in all cases: NCI-60 one-dose screen, 48 h (100 = growth as untreated, 0 = no growth, -100 = all killed)
Conditions in all cases: 10 µM unless noted
[1] = tested on: SR leukemia
[2] = tested on: RPMI-8226 leukemia
[3] = tested on: OVCAR-8 ovarian
[4] = tested on: OVCAR-5 ovarian
[5] = tested on: OVCAR-4 ovarian
[6] = tested on: SK-OV-3 ovarian
[7] = tested on: IGROV1 ovarian
[8] = tested on: OVCAR-3 ovarian
[9] = tested on: NCI/ADR-RES ovarian

Cn1cc(-c2ncnc3ccc(-c4cnc(Cl)c(NS(C)(=O)=O)c4)cc23)c2ccccc21
growth [1]: 15.9%
growth [2]: 14.5%
growth [3]: 31%
growth [4]: 12.8%
growth [5]: 15.4%
growth [6]: -18.1% (active)
growth [7]: -24.3% (active)
growth [8]: 21.1%
growth [9]: 20.6%

O=C(CNc1nc(-c2ccc(Cl)cc2)cs1)Nc1ccc(-c2nc3ccccc3s2)cc1
growth [1]: 89.7%
growth [2]: 87.4%
growth [3]: 98%
growth [4]: 90.4%
growth [5]: 70.5%
growth [6]: 95%
growth [7]: 59.1%
growth [8]: 94%
growth [9]: 94.2%

CN[C@@H]1C[C@H]2O[C@@](C)([C@@H]1OC)n1c3ccccc3c3c4c(c5c6ccccc6n2c5c31)C(=O)N[C@H]4O
growth [1]: 1.68% (active)
growth [2]: -46.2% (active)
growth [3]: -36.7% (active)
growth [4]: -2.9% (active)
growth [5]: 16%
growth [6]: -68.5% (active)
growth [7]: 0.929% (active)
growth [8]: -31.6% (active)
growth [9]: -39.1% (active)

COc1cc2ncnc(Nc3cccc(Cl)c3F)c2cc1OC(=O)N1CCN(C)C[C@H]1C
growth [1]: 62.6%
growth [2]: 76.4%
growth [3]: 64.2%
growth [4]: 46.5%
growth [5]: 103%
growth [6]: -6.41% (active)
growth [7]: 16.4%
growth [8]: 69.5%
growth [9]: 64.3%

CS(=O)(=O)N1CCc2c(-c3cnc(N)nc3)nc(N3CCOCC3)nc21
growth [1]: 6.13% (active)
growth [2]: 18.1%
growth [3]: 6.31% (active)
growth [4]: 4.76% (active)
growth [5]: -5.74% (active)
growth [6]: -40.6% (active)
growth [7]: -38.1% (active)
growth [8]: 9.64% (active)
growth [9]: 12.9%

Cc1cccc(Cl)c1NC(=O)c1cnc(Nc2cc(N3CCOCC3)cc(N3CCOCC3)c2)s1
growth [1]: 15.7%
growth [2]: 89.8%
growth [3]: -36.2% (active)
growth [4]: 23.3%
growth [5]: 60.4%
growth [6]: -38.7% (active)
growth [7]: -51.7% (active)
growth [8]: 19.7%
growth [9]: 23.6%

Cc1ccc(-n2nc(C(C)(C)C)cc2NC(=O)NCc2cc(F)ccc2Oc2ccc3c(cnn3CCO)c2)cc1
growth [1]: 7.67% (active)
growth [2]: 18.1%
growth [3]: 23.6%
growth [4]: 25.7%
growth [5]: 27.5%
growth [6]: 18.2%
growth [7]: 8.97% (active)
growth [8]: 54.3%
growth [9]: 21.3%

CN1CC[C@H](c2c(O)cc(O)c3c(=O)cc(-c4ccccc4Cl)oc23)[C@H](O)C1
growth [1]: -0.341% (active)
growth [2]: 6.39% (active)
growth [3]: 7.4% (active)
growth [4]: 8.36% (active)
growth [5]: 1.82% (active)
growth [6]: 10.2%
growth [7]: 4.27% (active)
growth [8]: 17.4%
growth [9]: 2.07% (active)
